High-throughput results deposited in PubChem by Pan Lab, Icahn School of Medicine at Mount Sinai.
Only a selection was taken, and hits are over-represented in it overall.
ROC1-CUL1 inh – inhibitors of human ROC1-CUL1 ubiquitin ligase activity | E3 ubiquitin-protein ligase RBX1 (Homo sapiens) + Cullin-1 (Homo sapiens), P62877+Q13616 | in vitro K48 di-Ub FRET, acceptor:donor ratio, 45 min | inhibition, % at 10 µM | 140,000 tested, 0.6% active | AID 1347404, 2020; in the data active = inhibition above about 25%
Target sequence (P62877 whole entry, looked up): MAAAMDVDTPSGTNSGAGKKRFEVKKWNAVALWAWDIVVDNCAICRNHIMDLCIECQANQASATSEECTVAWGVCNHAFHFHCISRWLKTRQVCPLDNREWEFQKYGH
Target sequence (Q13616 whole entry, looked up): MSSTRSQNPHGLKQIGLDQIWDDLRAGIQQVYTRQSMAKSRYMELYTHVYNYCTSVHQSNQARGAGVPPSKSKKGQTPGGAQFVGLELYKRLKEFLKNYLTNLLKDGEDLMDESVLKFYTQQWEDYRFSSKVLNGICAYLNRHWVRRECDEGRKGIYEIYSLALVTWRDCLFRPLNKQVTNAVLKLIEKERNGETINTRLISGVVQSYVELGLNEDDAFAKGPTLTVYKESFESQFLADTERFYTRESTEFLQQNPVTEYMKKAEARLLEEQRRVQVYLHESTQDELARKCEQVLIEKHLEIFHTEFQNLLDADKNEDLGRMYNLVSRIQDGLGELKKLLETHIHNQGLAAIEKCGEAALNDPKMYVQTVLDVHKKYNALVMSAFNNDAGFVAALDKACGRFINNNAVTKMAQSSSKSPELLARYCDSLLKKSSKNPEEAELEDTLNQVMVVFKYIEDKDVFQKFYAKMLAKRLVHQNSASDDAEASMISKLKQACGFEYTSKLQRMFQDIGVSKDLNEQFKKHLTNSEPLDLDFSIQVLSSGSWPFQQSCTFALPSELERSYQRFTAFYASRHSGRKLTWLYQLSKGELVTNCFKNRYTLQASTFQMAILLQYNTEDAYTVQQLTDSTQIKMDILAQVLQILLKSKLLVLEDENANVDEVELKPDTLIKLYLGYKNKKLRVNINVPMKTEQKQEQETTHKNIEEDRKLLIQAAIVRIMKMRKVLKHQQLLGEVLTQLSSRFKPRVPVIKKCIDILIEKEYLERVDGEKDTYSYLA
Starred values were filed as active, the others as inactive.

SMILES	ROC1-CUL1 inh
CN=C1CC=CC=C(C(=O)/C=C/c2cc(C)ccc2C)C1=O	3
O=C(NC1CC(=O)N(C2CCCCCC2)C1)c1cc[n+]([O-])cc1 (stereo not given)	1
COc1ccc2c(c1)-c1nc(NC(=O)c3ccccc3F)sc1CC2	2
Nc1sccc1C(=O)c1ccccc1	8
O=C(O)COc1ccc(Br)cc1/C=C1/SC(=O)N(CC(=O)N2CCCC2)C1=O	-9
O=C(O)CSc1cc(NS(=O)(=O)c2ccc3ccccc3c2)c2ccccc2c1O	89*
O=C1NCCCC[C@@H]1Nc1ccc(C(=O)N2CCC(Cn3cccn3)CC2)cn1	4
N#Cc1ccc(-c2ccc(/C=C3\SC(=Nc4ccccc4)N(Cc4ccco4)C3=O)o2)cc1	53*
S=c1[nH]nc(-c2ccccc2Br)s1	0
CC1=NN(c2ccccc2)C(=O)C1C=Nc1ccccc1-c1nnc(SCc2ccccc2)[nH]c1=O (stereo not given)	37*
Cc1cccc(N2C(=O)c3ccc(C(=O)Nc4ccncc4)cc3C2=O)c1C	0
Cc1cccc(N2C(=O)/C(=C/c3cccn3-c3cccc(C(F)(F)F)c3)C(=O)NC2=S)c1C	53*
O=C(C1CCCN(c2ccccn2)C1)N1CCC(c2cc(=O)[nH]cn2)CC1 (stereo not given)	-2
CCCCCCCCCOc1ccc(C#CC(=O)O)cc1	99*
Cc1c(Cl)cccc1N1C(=O)/C(=C/c2cc(C)n(-c3ccc(C#N)cc3)c2C)C(=O)NC1=S	4
O=C(Nc1ccc(Cl)cc1Cl)c1ccc(N2CCOCC2)cc1	1
CCN1CCCC1CN(Cc1ccc(CO)o1)CC1CCN(CCOC)CC1 (stereo not given)	3
Cc1ccc(COc2ccccc2/C=C2\C(=O)NN(c3ccccc3)C2=O)cc1	14
Nc1nc2ccc(N)c(Cl)c2c(=O)[nH]1	-5
O=[N+]([O-])c1cc(-c2ccc(C=NNc3nncn3/N=C\c3ccc(-c4ccc(Cl)c([N+](=O)[O-])c4)o3)o2)ccc1Cl	7
Cc1ccc2c(c1)CN(Cc1cccc(C)n1)CC(c1ccsc1)O2 (stereo not given)	-3
c1ccc(-c2cc3ccccn3c3cccc2-3)cc1	93*
O=C1C=C(N2CCc3ccccc32)c2ccccc2C1=O	77*
O=c1cc(C(F)(F)F)nc(N2CCN(Cc3ccccc3)CC2)[nH]1	5
COC1=CC(=NC#N)C(Br)=CC1=NC#N	104*
SMILES	ROC1-CUL1 inh
CCOC(=O)C1=C(C)N=c2s/c(=C\c3cc(Br)c(O)c(OC)c3)c(=O)n2C1c1ccc2c(c1)OCO2 (stereo not given)	53*
Cc1ccc(-c2[nH]nc3c2C(c2ccc(Br)cc2)C(C#N)C(=N)O3)cc1C (stereo not given)	16
N#Cc1ccc(-c2nc3ccncc3[nH]2)cc1	-6
O=C(c1ccncc1)N1CCc2onc(C(c3ccccc3)c3ccccc3)c2C1	-12
COc1ccc(NC(=O)N=C2CN(CC(C)C)C(=O)c3ccccc32)c(OC)c1	-7
CCOC(=O)C1=C(C)N=c2s/c(=C\c3cc(Cl)ccc3O)c(=O)n2C1c1ccc(OCC)cc1 (stereo not given)	6
O=C(c1cc(Cl)nnc1Cl)N1CCCC1	-1
O=c1/c(=C\c2cc3c(cc2[N+](=O)[O-])OCO3)sc2n1C(c1cccs1)C1=C(N=2)c2ccccc2CC1 (stereo not given)	-7
CCOC(=O)C1=C(C)N=c2s/c(=C/c3ccc(O)cc3)c(=O)n2C1c1cc(OC)ccc1OC (stereo not given)	-3
COC(=O)c1ccc(C(=O)OC)n1-c1ccc(OC)cc1	1
CCOc1c(/C=C(\C#N)C(N)=O)c2ccccc2n1CC	3
Cc1cccc2oc3ccccc3c(=O)c12	0
COCC(=O)Nc1ccccc1C(=O)O	0
O=[N+]([O-])c1ccc2nc(-c3ccc(Br)cc3)cn2c1	5
N#C/C(=N/Nc1ccc(Cl)cc1Cl)C(=O)c1ccc(Cl)cc1	-8
COc1cccc(C(C2C(=O)Oc3ccc(C)cc3C2=O)C2C(=O)Oc3ccc(C)cc3C2=O)c1 (stereo not given)	-6
CCCC(C)NS(=O)(=O)c1ccc(C)cc1C (stereo not given)	3
COc1cccc(N2C(=O)/C(=C/c3ccc(O)cc3)SC2=S)c1	8
Cc1ccc(N2C(=O)CSC2c2cccc3cccnc23)cc1 (stereo not given)	5
COc1ccc(S(=O)(=O)Nc2ccc(O)c3ccccc23)cc1	-6
CC(NC(=O)c1ccc(Br)cc1Br)c1ccccc1 (stereo not given)	14
CC(=O)c1coc2c1C(=O)c1ccccc1C2=O	34*
COc1cc(/C=C2\C(=O)NN(c3ccccc3)C2=O)cc(Cl)c1OCCCOc1ccc(Cl)cc1	12
C=CCCC(C(OC)c1ccccc1)S(=O)(=O)c1ccc(C)cc1 (stereo not given)	-3
Cc1nc(N2CCc3ccccc32)nc2c1C(=O)CC(C)(C)C2	0
SMILES	ROC1-CUL1 inh
Cc1ccccc1C(c1ccccc1)C1C(=O)c2ccccc2C1=O (stereo not given)	-4
CCOc1cc(/C=C2\N=C(c3ccco3)OC2=O)cc(Cl)c1OCc1ccccc1F	-1
COc1ccc(N2C(=O)/C(=C\c3ccc(OC(=O)c4cccs4)c(OC)c3)SC2=S)cc1	-9
CCc1ccccc1N1C(=O)c2ccc(C(=O)OCC(=O)C(C)(C)C)cc2C1=O	-5
Cc1nc(-c2c(C)ncc3c2CCN(C(=O)C2CCCNCC2)C3)no1 (stereo not given)	12
C=CCc1cc(/C=C2\C(=O)NC(=O)N(c3ccc(Br)c(C)c3)C2=O)cc(OCC)c1O	2
COc1cc2c(cc1OC)-c1cc(-c3ccccc3)cc(-c3ccccc3)[n+]1CC2	-5
CCc1cc(C(=O)NCc2cc(NC(=O)C3CCCCC3)cc(C(=O)OC)c2)n(C)n1	-1
CCN1CCN(c2nc3nonc3nc2NCc2ccccc2)[C@@H](C)C1=O	0
Cc1ccc(Oc2ncccc2CNC2CCOCC2)cn1	2
Cc1ccc(-n2c(Cc3ccccc3)nnc2SCC(=O)Nc2ccccc2Cl)cc1	8
CCOc1cc(/C=C2\SC(=S)N(c3ccccc3)C2=O)ccc1OCc1ccc(Cl)cc1Cl	-8
CCCCN1C(=O)C(C=Nc2cccc(C)n2)C(=O)N(CCc2ccccc2)C1=O (stereo not given)	4
CN1C(=O)C(c2cccc(Cl)c2)C(=O)c2ccccc21 (stereo not given)	-13
O=[N+]([O-])c1ccc(C2C3CC=CC3c3c4c(cc5ccccc35)C3C=CCC3CN42)cc1 (stereo not given)	-6
Cn1c(=O)c(Br)c(CO[N+](=O)[O-])n(CCCO[N+](=O)[O-])c1=O	19
O=C(COc1ccccc1-c1ccnn1-c1ccccc1)N/N=C/c1coc2ccc(Cl)cc2c1=O	60*
CCOC(=O)c1c(NC(=O)CCC(=O)O)sc(C)c1-c1ccc(CC(C)C)cc1	91*
CC(CN1CCN(C)CC1)OC(=O)c1ccc(C(C)(C)C)cc1 (stereo not given)	-2
Cc1ccccc1NC(=O)CN1C(=O)S/C(=C\c2ccc(-c3cc(C(=O)O)ccc3Cl)o2)C1=O	28*
COc1ccc(CN2C(=O)/C(=C/c3cc(Cl)c(OC)c(Br)c3)SC2=Nc2ccccc2)cc1	0
C=CCSc1nnc2n(-c3ccccc3)c(=O)c3c4c(sc3n12)CCCC4C (stereo not given)	15
O=C(O)COc1ccc(Br)cc1Cl	-3
Cc1ccccc1S(=O)(=O)NCCC(C)C	-7
Cc1ccc(N2NC(=O)/C(=C/c3ccc(-c4ccc(S(=O)(=O)Nc5nccs5)cc4)o3)C2=O)cc1Cl	99*
COc1cccc(CNC(=O)N2CCC(Cn3cc(CO)nn3)CC2)c1	36*
CCS(=O)(=O)N1CCC(C(=O)Nc2ccc(Cl)cc2C)CC1	1
O=C(c1cc(COc2ccc(F)cc2F)on1)N1CCCCC1CO (stereo not given)	4
Cc1ccccc1N1C(=O)C(=Cc2ccc(N(C)C)cc2)C(=O)N(c2ccccc2C)C1=O	-4
Cc1cccc(C)c1NC(=O)CN1C(=O)S/C(=C\c2cccn2-c2cccc(C(=O)O)c2)C1=O	-3
